# Results filed as inconclusive are left out. The source made the active and inactive calls. Rule for the calls: active = hit-call score of the fitted dose curve at least 0.9, where 1 is the maximum; inconclusive = response in the unintended direction; inactive = score below 0.9.
# Molecular target: Estrogen receptor (Homo sapiens) (UniProt P03372)
# Experiment: CCTE_Deisenroth_AIME_384WELL_LUC_Inactive: CCTE's 384-well Estrogen Receptor Transactivation Assay without AIME metabolic competence (ERTA luciferase; metabolism negative), Deisenroth Lab (AID 2284038);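 note: hits raise estrogen receptor luciferase signal so potencies reflect agonists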
# Summary of the method: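 VM7Luc4E2 ER transactivation, luciferase bioluminescence after 24 h, using medium pre-incubated 2 h with S9-free alginate microspheres. Concentrations 0.002–200 uM; gain of signal fitted relative to 17beta-estradiol.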
# Sequence of Estrogen receptor (Homo sapiens) (P03372 whole entry, looked up): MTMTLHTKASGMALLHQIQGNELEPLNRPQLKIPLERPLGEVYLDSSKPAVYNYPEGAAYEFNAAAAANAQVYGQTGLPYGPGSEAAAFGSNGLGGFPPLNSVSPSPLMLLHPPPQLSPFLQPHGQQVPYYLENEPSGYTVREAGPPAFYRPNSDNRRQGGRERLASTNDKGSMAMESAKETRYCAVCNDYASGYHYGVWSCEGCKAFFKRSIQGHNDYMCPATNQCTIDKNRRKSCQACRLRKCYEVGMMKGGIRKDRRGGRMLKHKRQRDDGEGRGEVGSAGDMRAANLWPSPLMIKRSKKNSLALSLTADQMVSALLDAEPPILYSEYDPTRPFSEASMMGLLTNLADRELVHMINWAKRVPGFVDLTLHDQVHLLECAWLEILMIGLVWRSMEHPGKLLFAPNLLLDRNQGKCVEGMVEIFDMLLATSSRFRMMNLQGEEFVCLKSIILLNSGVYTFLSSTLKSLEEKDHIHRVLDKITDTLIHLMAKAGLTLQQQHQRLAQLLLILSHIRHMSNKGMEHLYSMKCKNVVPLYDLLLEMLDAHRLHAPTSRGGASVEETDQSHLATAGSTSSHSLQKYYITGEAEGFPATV
row,Compound,outcome
1,CCCCCCCCCC=CCC1CC(=O)OC1=O (stereo not drawn),inactive
2,CCCCc1ccc2ccccc2c1S(=O)(=O)O,inactive
3,COc1cc([N+](=O)[O-])ccc1N,inactive

# Test system: not listed separately
# Experiment: CCTE_Deisenroth_AIME_384WELL_CTox_Inactive: Cytotoxicity Assessment (CTOX) in CCTE's 384-well Estrogen Receptor Transactivation Assay without AIME metabolic competence (metabolism negative), Deisenroth Lab (AID 2284039);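 note: cell viability via live-cell protease substrate cleaved to fluorescent probe; cells exposed 24 h to medium preincubated 2 h with alginate-water beads without S9; loss of fluorescence signal means loss of viability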
# Summary of the method: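 VM7Luc4E2 human breast cells received conditioned medium from a 2 h incubation of chemical with alginate-water microspheres (no S9), then were exposed 24 h. Viability was read as protease-substrate cleavage to a fluorescent probe; loss of signal was fitted bidirectionally over 0.002–200 uM.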
Compound,AC50,outcome
CCCCCCCCCCCC,100 µM (active),–
CCC(C)c1ccccc1O (stereo not drawn),0.00093 µM (active),–
CCCCCCCCCC=CCC1CC(=O)OC1=O (stereo not drawn),–,inactive
CCCCc1ccc2ccccc2c1S(=O)(=O)O,–,inactive
COc1cc([N+](=O)[O-])ccc1N,100 µM (active),–
